# ELG1 genotoxic: inducers of genotoxicity in HEK293T ELG1-luciferase cells; HEK293T ELG1-luciferase reporter, luminescence, 16 h; Potency, µM (titrated, usually from 46 µM), hits mostly activators; 330,000 compounds, 1.3% hits; further: nearly all actives have a fitted effect of over 60% in size
#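 DMSO vehicle served as control against compound-treated ELG1-luciferase HEK293T cells; exposure lasted 16 hr at 37 °C and 5% CO2, followed by ONE-Glo luminescence detection after 30 min.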
# Rab9 prom act: Rab9 promoter activation. Huh7 Rab9 promoter-luciferase reporter, luminescence, 24 h. 320,000 compounds, 2.8% hits. Potency, µM (series often up to 9.22 µM), hits mostly activators. AID 485297; further: nearly all actives have a fitted effect of over 60% in size
#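 Luciferase signal after 10 min detection reagent at ambient indicates Rab9 promoter upregulation; stably transfected Huh7 cells were treated 24 h with compound in DMSO at 37 °C, 5% CO2.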
# FLuc modulator: inhibits or activates purified firefly luciferase, miR-21 counter-screen; P08659; purified FLuc, Km substrates, luminescence inhibition; Potency, µM (top dose mostly 57.5 µM), usual class: inhibitors; 360,000 compounds, 6.9% hits; further: nearly all actives have a fitted effect of over 55% in size
# Target sequence (P08659 whole entry, looked up): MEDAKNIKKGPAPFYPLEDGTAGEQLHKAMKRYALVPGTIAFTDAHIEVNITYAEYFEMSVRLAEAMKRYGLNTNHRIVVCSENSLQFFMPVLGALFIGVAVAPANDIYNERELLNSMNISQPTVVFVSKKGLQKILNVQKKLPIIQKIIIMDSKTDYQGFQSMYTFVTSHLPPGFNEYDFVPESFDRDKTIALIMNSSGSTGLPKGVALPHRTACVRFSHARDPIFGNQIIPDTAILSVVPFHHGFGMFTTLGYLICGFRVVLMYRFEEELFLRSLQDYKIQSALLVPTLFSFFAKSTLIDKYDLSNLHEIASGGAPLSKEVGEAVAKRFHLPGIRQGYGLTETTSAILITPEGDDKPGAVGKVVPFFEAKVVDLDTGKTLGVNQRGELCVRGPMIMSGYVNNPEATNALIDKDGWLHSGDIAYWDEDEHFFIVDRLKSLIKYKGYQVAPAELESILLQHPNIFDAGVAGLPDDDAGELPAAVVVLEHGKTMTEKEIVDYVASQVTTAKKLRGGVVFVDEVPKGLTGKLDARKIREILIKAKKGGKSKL
#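 Purified P. pyralis luciferase, 10 nM final, with Km-level 10 uM D-luciferin and 10 uM ATP in 50 mM Tris acetate pH 7.5, 10 mM Mg acetate, 0.01% Tween-20, 0.05% BSA; 6-point qHTS titration about 60 µM downward; luminescence read.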
# NPC1 promoter act: activators of NPC1 promoter. Huh7 NPC1 promoter luciferase reporter, 24 h. Potency, µM (titrated, usually from 9.22 µM), actives largely listed as activators. 320,000 compounds, 2.4% hits; further: nearly all actives have a fitted effect of over 60% in size
#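 Luminescence from an NPC1 promoter-driven luciferase reporter in stably transfected Huh7 cells was measured after 24 h compound treatment at 37 °C, followed by 10 min ambient incubation with luciferase detection reagent.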
# SMN2 splice enh: enhancers of SMN2 splice variant expression; HEK293 SMN2-luciferase splicing reporter, luminescence, 30-36 h; Potency, µM (top dose mostly 46.1 µM), actives largely listed as activators; 210,000 compounds, 2.8% hits; further: nearly all actives have a fitted effect of over 55% in size
#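 qHTS luciferase splicing reporter: luminescence rises when SMN2 exon 7 is included in transfected HEK293 cells. Compound exposure lasted 30-36 h at 37C, with 4.5 mM final sodium butyrate as control, followed by a ONE-Glo read.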
# Numbers stand for hits; n = inactive; u = inconclusive; x = not tested or not shown; [ ] = remark or other dose. In the library only some 7.4% were active in any assay of this set; here they are far more common. The call rests on the fitted dose curve; in most records, active means well fitted curve in the direction sought with a large enough effect; inconclusive means small, poorly fitted or top-dose-only effect, or another doubt; inactive means no such curve, though single readings can be large; an effect the other way counts as inactive or inconclusive.
SMILES,ELG1 genotoxic,Rab9 prom act,FLuc modulator,NPC1 promoter act,SMN2 splice enh
COc1ccc(CCNC(=O)c2ccc3c(c2)c(C)c(C)n3Cc2ccccc2)c(OC)c1OC,x,x,n,x,x
COc1cc(-c2ccccc2)nc(N)n1,16.4µM,3.16µM,u,u,n
O=c1n(Cc2ccccc2Cl)nc2n1-c1ccccc1SC2,u,3.55µM,23.9µM,u,x
Cn1ncc2c(Cl)ncnc21,x,x,x,x,n[9.22 µM]
Cc1ccc(SCCN2CCC(C)CCC2=O)cc1 (stereo not given),u,u,19µM,3.98µM,x
O=C(/C=C/c1ccncc1)c1cc(Cl)ccc1O,n,n[1.84 µM],n,n,x
Cc1cc(Cl)ccc1OCC(=O)NNC(=O)c1cccnc1,n,n,19µM,n,x
CC(=O)N(C1=C(Cl)C(=O)c2ccccc2C1=O)C1CCCCC1,n,n,u,n,x
CC(C)[C@@H](CC(=O)N[C@@H]1CCCC[C@H]1C(=O)N[C@H](CC(=O)N[C@@H](CCC(=O)O)CC(=O)O)Cc1c[nH]c2ccccc12)NC(=O)C[C@H](Cc1ccccc1)NC(=O)[C@@H]1CNCC[C@H]1N,x,x,x,x,n
CCOC(=O)c1c(N2C(=O)Nc3ccccc3N2O)n[nH]c1-c1cccc(Cl)c1,n,n,u,n,n
CCOc1ccc(CNC(=O)C2CCN(S(=O)(=O)c3ccc4c(ccn4C)c3)CC2)cc1,x,x,n,x,x
O=C(CSc1nncc2ccccc12)Nc1ccccc1,n,n,17µM,n,x
CCOC(=O)C1=C(CS(=O)(=O)c2ccc(C)cc2)NC(=O)NC1c1ccc(C(C)C)cc1 (stereo not given),x,x,n,x,n
CN(C)c1ccc(/C=C/C(=O)c2cc(Cl)ccc2O)cc1,n,n,9.5µM,u,x
O=C(N[C@@H](Cc1c[nH]c2ccccc12)C(=O)O)c1ccc(Cl)cc1,n,n,17µM,n,n
CCOc1ccccc1NC(=O)Cn1c(=O)n(-c2ccc(C)cc2)c(=O)c2c1cnn2C,x,x,n,x,n
Cc1ccc(NC(=O)CSc2nnc(-c3cccs3)o2)cc1S(=O)(=O)N(C)C,u,3.5µM,n,u,u
CCN(C(=O)CSc1nc2ccccc2n1CC(=O)Nc1cccc(C#N)c1)c1ccccc1,x,x,n,x,x
Cc1ccc(-n2ncc3c(N4CCCCCC4)ncnc32)cc1C,x,x,0.27µM,x,x
Cc1cc(C)nc(NC(=O)CSc2nc3cc(Cl)ccc3s2)n1,n,n,u,n,n
Cc1cc(C)n2nc(-c3ccccc3)cc2n1,u,3.2µM,7.6µM,u,x
O=C(O)CCC(=O)N1CCN(c2ccccn2)CC1,n,n,n,n,n
CCc1ccc(NS(=O)(=O)c2c(-c3ccccc3)csc2C(=O)OC)cc1,x,x,n,x,x
Cc1cc(C)n2c(nc3ccccc32)c1C(=O)NN,n,n,0.379µM,n,x
CCc1cc2cc(C(=O)Nc3ccc(F)cc3)sc2s1,n,2.51µM,u,u,n
SMILES,ELG1 genotoxic,Rab9 prom act,FLuc modulator,NPC1 promoter act,SMN2 splice enh
CC(C)(C)C1CCc2c(sc(NC(=O)C3CCCO3)c2C(N)=O)C1 (stereo not given),n,n,21µM,n,n
Cc1cc(C)n(CCc2nc3c4ccccc4nc(N4CCN(c5ccc(F)cc5)CC4)n3n2)n1,x,x,n,x,n
NC(=S)n1[nH]c(-c2ccc([N+](=O)[O-])cc2)c(N=Nc2cccc([N+](=O)[O-])c2)c1=O,n,n,u,n,n
C=CCN1C(=O)C(=O)N(Cc2nc3ccccc3s2)C1=O,u,n,8.5µM,n,x
O=C(Nc1ccccc1Br)c1ccc(N2CCCC2=O)cc1,u,2.5µM,15µM,u,x
CC(=O)Nc1ccc(NC(=O)COc2ccc3c(c2)CCC3)cc1,n,n,n,n,n
O=S1(=O)N=C(Nc2ccc(N3CCOCC3)cc2)c2ccccc21,n,n,13µM,n,u
O=S(=O)(c1ccccc1)c1nnn2c1nc(NCc1ccc(F)cc1)c1sccc12,x,x,n,x,x
CC(=O)SC1CC2=CC(=O)CC[C@]2(C)C2CC[C@@]3(C)C(CC[C@@]34CCC(=O)O4)C12 (stereo not given in full),x,n,x,n,x
CCOC(=O)Nc1ccc(NC(=O)c2ccccc2F)cc1,u,3.5µM,u,u,u
COc1ccc(-c2cc(-c3c(O)c(OC)c4occc4c3OC)[nH]n2)cc1OC,n,n,17µM,n,n
O=C(Nc1scc(-c2ccc(F)cc2)c1C(=O)O)c1ccco1,u,n,17µM,n,u
CCN(c1ccccc1)S(=O)(=O)c1ccc(NC(=O)c2nc(SC(C)C)ncc2Cl)cc1,x,x,n,x,n
O=C(CCn1cnc2ccccc2c1=O)NCc1ccccc1,x,x,n,x,x
